High-throughput results (PubChem BioAssay)
Pf Dd2 inh – inhibitors of Plasmodium falciparum Dd2 growth; P. falciparum Dd2 growth, SYBR Green, 72 h; Potency, µM (titrated, usually from 28.9 µM), most hits filed as inhibitors; AID 1347417; 4.3% of 120,000 active; active means well fitted inhibition curve with a large enough effect; further: nearly all actives have a fitted effect of over 65% in size
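Infected erythrocytes (Dd2, 0.3% parasitemia, 2.5% hematocrit final) are added to compound in RPMI-1640/Albumax II medium, grown 72 h at 37C in low oxygen, then lysed with saponin/Triton-X containing SYBR Green and read by fluorescence.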
Hits are given with their value; . = inactive; [ ] = dose if it differs, or a comment. Many of the other results were omitted from the sample, so hits are more common in it than they were.

SMILES | Pf Dd2 inh
O=C(Cc1ccc(F)cc1)N1CCC2(CC1)CC(N(Cc1ccccc1)C1CC1)CCO2 (stereo not given) | 5.6µM
COc1ccc(S(=O)(=O)N2CCCC(Cc3noc(-c4ccccc4)n3)C2)cc1 (stereo not given) | 4.5µM
Cc1noc2ccc(-c3ccccc3Oc3ccccc3)nc12 | .
CCOc1ccc(CC(=O)N2CCC(n3cc(-c4nc(-c5ccccc5)no4)nn3)C2)cc1 (stereo not given) | .
Cc1ccc(-n2c(C3CCN(C(=O)Cc4ccccc4Cl)CC3)n[nH]c2=O)cc1 | .
CN1CC2(CCCN(C(=O)c3ccc(OC(F)F)cc3)CC2)OC1=O (stereo not given) | .
O=C1CC2(CCN([S+](=O)([O-])c3cccc(C(F)(F)F)c3)CC2)Oc2ccccc2N1 | .
COc1ccc(C(=O)NCCn2ccn3nc(-c4ccc(C)cc4C)cc3c2=O)cc1F | .
COc1cccc(N2C(=O)NC(=NC3CCCCC3)C23CCCN(C(=O)c2ccccc2OC)C3)c1 (stereo not given) | .
CCNC(=O)N1CCOc2ccc(CCC(=O)Nc3ccc(F)cc3F)cc2C1 | .
CN1C(=O)C2(CCN(Cc3ccsc3)C2)c2ccccc21 (stereo not given) | 5.62µM
COC(=O)CNC(=O)NCCc1ncc(C)n1C1CCCC1 | .
COCCNC(=O)[C@@H]1C[C@@H](O)CN1C1CCN(C(=O)COc2ccc(F)cc2)CC1 | .
CN1CCCC2(CCN(C(=O)Nc3ccccc3-c3ccccc3)C2)C1=O (stereo not given) | .
Cc1ccc(NC(=O)Cn2c(CCC(=O)O)ccc2-c2cccs2)cc1 | .
CN(C)C(=O)N1CCC2(CC1)CN(C(=O)CCc1c[nH]c3ccccc13)Cc1ccccc1O2 | 5µM
CCc1ccccc1NC(=O)Cn1ccn2nc(-c3ccc(F)cc3)c(CO)c2c1=O | .
CC(C)n1c(C2CCN(C(=O)Cc3c[nH]c4ccccc34)CC2)nn(C)c1=O | .
CCn1nccc1C(=O)N1CCCC(c2nnnn2C)C1 (stereo not given) | .
CC(=O)NCCC(=O)N1Cc2ccccc2CC2(CCN(CC3CCNC3)CC2)C1 (stereo not given) | .
COc1ccc(-n2cc(CN3CCN(C)C(C)C3)c(-c3cccc(F)c3)n2)cc1 (stereo not given) | .
O=C1Nc2ccccc2C12CCN(S(=O)(=O)c1ccccc1)C2 (stereo not given) | .
O=C(CCC1CCN(C(=O)c2ccccc2)CC1)NCCCN1CCOCC1 | .
CCN1c2ccccc2-n2cccc2C12CCN(C(=O)Nc1ccccc1C(F)(F)F)CC2 | 2.8µM
O=C(Nc1cccc(C(F)(F)F)c1)O[C@@H]1CO[C@H]2[C@@H]1OC[C@@H]2NS(=O)(=O)c1cccc2cccnc12 | .
SMILES | Pf Dd2 inh
O=C(O)C1CC2(CCN(C(=O)NCc3ccccc3F)CC2)CN1 (stereo not given) | .
COc1cccc(CC(=O)N2CCC(CC(=O)NCc3ccccc3)C2)c1 (stereo not given) | .
Cc1c(Cl)cccc1Nc1nn2c(=O)c3ccc(C(=O)NCCC4=CCCCC4)cc3nc2s1 | 4µM
Cc1c(C(C)NC(=O)c2ccc(=O)[nH]c2)cnn1-c1cccc2ccccc12 (stereo not given) | .
COc1cccc2c1NC(=O)CC2C(=O)N1CCc2c(nc[nH]c2=O)C1 (stereo not given) | .
CCCn1c(C)cnc1CC1CCCN(C(=O)CC2CCCC2)C1 (stereo not given) | .
COCCc1noc(-c2nc(-c3ccc4c(c3)OCO4)no2)n1 | .
CCCCn1c(C(C)NC(=O)c2ccccc2)nc2ccccc21 (stereo not given) | .
CCC(C(=O)Nc1ccc2c(c1)CN(Cc1ccccc1OC)C(=O)C(C)O2)c1ccccc1 (stereo not given) | 2.5µM
Cc1ccc(CC(=O)N2CC(c3nnc(-c4ccc(C)cc4)o3)C3(CCOCC3)C2)cc1 (stereo not given) | .
CCC(=O)N1CCCCCNC(=O)[C@@H]2CCC[C@@H]21 | .
C[C@@H](NCC1CCCC1)c1onc(-c2cccnc2)c1C(=O)O | .
COC1CN(c2cccc(F)c2)C12CCN(C(=O)NC1CCCCC1)CC2 (stereo not given) | 6.3µM
COC[C@@H]1CN(C(=O)c2cccc(C#N)c2)C[C@H]1c1nc(C2CC2)no1 | .
Cn1cnc(S(=O)(=O)N2CCCCC2c2nc(-c3ccncc3)n[nH]2)c1 (stereo not given) | .
COCCn1c(C)cnc1CCN | .
O=C(Nc1ccc(F)cc1)Nc1csc2c1CCCC2 | 10µM
COc1ccc(-c2onc(C)c2C(=O)N2CCC(Cc3ccc(F)cc3)CC2)cc1 | .
COc1cccc(N2C(=O)NC(=NC3CCCC3)C23CCCN(C(=O)c2ccccc2)C3)c1 (stereo not given) | .
Cn1cnnc1CC1CCCN(C(=O)c2ccccc2)C1 (stereo not given) | .
CN1CCN(C(=O)CC[C@@H]2CNC(=O)[C@@H]3C[C@H](NC(=O)c4cccc(F)c4)CN23)CC1 | .
Cc1cc(OCCN(C)C)c(C)c2c1CC[C@@H]([C@H](C)C(=O)NCc1ccccc1)C2 | .
CCCS(=O)(=O)N1CCC(c2noc(-c3ccncc3)n2)C1 (stereo not given) | .[5.79 µM]
COc1nc2nc(CCc3ccccc3)n(C)c2cc1-c1ccncc1 | .
COc1ccc(C(=O)N[C@H](C)c2onc(-c3ccc(F)cc3)c2C(=O)O)cc1 | .
SMILES | Pf Dd2 inh
COc1ccc(C(CNC(=O)c2ccc(F)cc2)N2CCCC2)cc1 (stereo not given) | .
CN(Cc1ccc(-c2ccccc2)cc1)C(=O)Cc1ccc(F)cc1 | .
Cc1ccc(C)c(NC(=O)CN(CCc2ccccc2)S(=O)(=O)c2ccccc2)c1 | .
CC1=C[C@@H](CNC(=O)C2CC2)[C@H](C(C)C)C[C@H]1Cc1nc2ccccc2n1C | .
CCN1c2cc(C(=O)Nc3cccc(OC(F)(F)F)c3)ccc2C(=O)N2CCCCC21 (stereo not given) | 4.47µM
COc1ccc(NC(=O)N2CCc3c([nH]c4ccc(OC)cc34)C2c2ccc(OC)cc2)cc1 (stereo not given) | 4.5µM
CCOC(=O)c1ccc(N2C(=O)c3n[nH]c(-c4ccco4)c3C2c2cccc(F)c2)cc1 (stereo not given) | 10µM
COCC(=O)NC1CCC12CCN(C(=O)CCC1CCCC1)CC2 (stereo not given) | .
COc1cccc(CN2CCc3nc(C(=O)Nc4cccnc4)oc3CC2)c1 | .
CC(C)CCNC(=O)CC1CCCN(c2cn[nH]c(=O)c2)C1 (stereo not given) | .
c1ccc(COc2ccc(CN3CCN(C4CCNC4)CC3)cc2)cc1 (stereo not given) | 8.9µM
CCCN(CC1CCOC1)C(=O)Nc1ccccc1OC (stereo not given) | .[5.79 µM]
COC(=O)[C@H]1CCCN1C(=O)[C@@H]1[C@@H](NC(=O)NC(C)C)CCN1C(=O)c1cccn1C | .
CC(C)[S+](=O)([O-])N1CCN(c2ccc(C=O)cc2)C(=O)C1 | .
CC(=O)N1Cc2ccccc2NC(=O)C12CCNCC2 | .
O=C(CC(c1cccc(O)c1)c1ccccc1Cl)NCc1cccnc1 (stereo not given) | .
O=C1NC2(CCN(C(=O)c3ccc(F)cc3)CC2)COc2ccccc21 | .
CCN(CC)C(=O)C[C@@H]1CCNC[C@@H]1Cc1cc(-c2ccccn2)on1 | .
c1ccc([C@@H]2CNC[C@H]2COc2cccnc2)nc1 | .
COc1cccc(CC(=O)NCCC2CCN(C(=O)Nc3ccccc3C)CC2)c1 | .
O=C(Cc1c[nH]c2ccccc12)NC1CCCc2c1[nH]c1ccc(F)cc21 (stereo not given) | 13µM
CCCOc1cc(C)c2c(c1C)C[C@H](C(C)C(=O)NCc1ccc(OC)cc1)CC2 (stereo not given in full) | 10µM
Cc1cccc(NC(=O)Cn2cccc2-c2nc(-c3ccc(F)cc3)no2)c1C | .
Cc1ccccc1C(=O)N1CCn2c(nnc2-c2ccccc2)C1 | .
C=CCn1cc(CN2CCOc3c(O)cc(-c4cccc(Cl)c4)cc3C2)cn1 | 11.2µM
COc1ccc(C2c3c(-c4ccc(F)cc4)n[nH]c3C(=O)N2c2ccccc2)cc1OC (stereo not given) | .
